Data taken from article PMC5540273 (PLoS ONE, 2017).

Key:
Settings in all cases: concentration: 1 μM, replicates: in singlicate; n = 1
TLK2 = tested on: TLK2
TNIK = tested on: TNIK
TNK1 = tested on: TNK1
TNK2 = tested on: TNK2
TNNI3K = tested on: TNNI3K
TRKA = tested on: T1, TRKA
T1 construct: gene NTRK1

TRKB = tested on: TRKB
TRKC = tested on: T2, TRKC
T2 construct: gene NTRK3

TRPM6 = tested on: TRPM6
TSSK1B = tested on: TSSK1B
TSSK3 = tested on: TSSK3
TTK = tested on: TTK
TXK = tested on: TXK
[1] = tested on: TYK2(JH1domain-catalytic)
[2] = tested on: TYK2(JH2domain-pseudokinase)
TYRO3 = tested on: TYRO3
ULK1 = tested on: ULK1
ULK2 = tested on: ULK2
ULK3 = tested on: ULK3
VEGFR2 = tested on: T3, VEGFR2
T3 construct: gene KDR
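Note: KINOMEscan kinase panel screen.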

Structure (SMILES) | %Inh (TLK2) | %Inh (TNIK) | %Inh (TNK1) | %Inh (TNK2) | %Inh (TNNI3K) | %Inh (TRKA) | %Inh (TRKB) | %Inh (TRKC) | %Inh (TRPM6) | %Inh (TSSK1B) | %Inh (TSSK3) | %Inh (TTK) | %Inh (TXK) | %Inh [1] | %Inh [2] | %Inh (TYRO3) | %Inh (ULK1) | %Inh (ULK2) | %Inh (ULK3) | %Inh (VEGFR2)
Cc1c2ccc(N(C)c3ccnc(Nc4cccc(S(N)(=O)=O)c4)n3)cc2nn1Cc1ccccc1.Cl.Cl [GW787226] | 12% | 88% | 62% | 0% | 3% | 0% | 0% | 0% | 41% | 1% | 0% | 35% | 17% | 16% | 0% | 0% | 3% | 0% | 6% | 99.2%
Cc1cn2c(=O)cc(N3CCOCC3)nc2n1Cc1cccc(Cl)c1Cl [GSK2334006] | 0% | 0% | 0% | 12% | 0% | 17% | 0% | 0% | 0% | 29% | 29% | 0% | 8% | 19% | 18% | 7% | 0% | 0% | 7% | 8%
NCC(NC(=O)c1cc(-c2cn[nH]c2)c(-c2ccnc3[nH]ccc23)s1)c1ccccc1.O=C(O)C(F)(F)F.O=C(O)C(F)(F)F (stereo not drawn) [GSK1325775] | 14% | 39% | 0% | 0% | 0% | 76% | 57% | 57% | 45% | 33% | 23% | 14% | 10% | 49% | 31% | 0% | 18% | 7% | 14% | 18%
Cc1cccc(-c2nc(Nc3ccc4ncsc4c3)c3ccccc3n2)n1 [GW867588] | 0% | 15% | 39% | 0% | 1% | 14% | 0% | 0% | 0% | 0% | 0% | 55% | 0% | 0% | 55% | 0% | 4% | 0% | 2% | 6%
Fc1ccc(-c2ncn(CCCN3CCOCC3)c2-c2cccnc2)cc1 [SB-211743] | 0% | 13% | 14% | 0% | 0% | 0% | 0% | 0% | 3% | 0% | 0% | 15% | 0% | 0% | 7% | 0% | 4% | 2% | 18% | 0%
CNc1ncnc2[nH]ncc12 [SKF-18355] | 0% | 17% | 0% | 0% | 0% | 0% | 0% | 0% | 23% | 0% | 0% | 0% | 0% | 15% | 27% | 0% | 11% | 42% | 14% | 1%
O=C(NCCNc1ccnc(Nc2ccc(F)cc2)n1)Nc1ccccc1F [GSK1379880] | 0% | 0% | 0% | 8% | 5% | 0% | 18% | 13% | 24% | 0% | 12% | 0% | 1% | 24% | 17% | 0% | 19% | 0% | 28% | 0%
c1ccc(-c2cc(-c3c[nH]nc3-c3ccccn3)ccn2)cc1 [GW576604] | 0% | 72% | 0% | 1% | 89% | 54% | 25% | 0% | 11% | 3% | 2% | 0% | 0% | 13% | 26% | 0% | 0% | 0% | 0% | 0%
COc1ccc(S(=O)(=O)NC2CCN(c3cc(C)nc(Nc4cccc(C#N)c4)n3)CC2)cc1.O=C(O)C(F)(F)F [GSK1653539] | 0% | 0% | 0% | 8% | 0% | 7% | 0% | 0% | 0% | 0% | 0% | 0% | 0% | 0% | 6% | 0% | 0% | 0% | 23% | 0%
Fc1ccc(-c2nn3c(OCC(F)(F)F)cccc3c2-c2ccncc2)cc1 [GW514784] | 0% | 29% | 0% | 18% | 0% | 15% | 37% | 25% | 0% | 0% | 5% | 0% | 18% | 10% | 36% | 0% | 8% | 0% | 9% | 0%
O=C(Nc1cccc(-c2nn3ncccc3c2-c2ccnc(Nc3cccc(C(F)(F)F)c3)n2)c1)c1c(F)cccc1F [GSK299495] | 0% | 14% | 90.5% | 49% | 8% | 0% | 39% | 20% | 33% | 5% | 18% | 6% | 76% | 22% | 39% | 87% | 0% | 0% | 7% | 29%
Nc1nccc(-c2c(-c3ccc(F)cc3)ncn2C2CCN(CC(F)(F)F)CC2)n1 [SB-236560] | 0% | 6% | 0% | 10% | 0% | 70% | 35% | 18% | 0% | 0% | 67% | 0% | 0% | 14% | 82% | 0% | 0% | 30% | 10% | 0%
NS(=O)(=O)c1cccc(-c2ccc3ncc(N4CCOCC4)nc3c2)c1 [GSK1535721] | 8% | 34% | 0% | 2% | 14% | 37% | 0% | 5% | 0% | 0% | 6% | 6% | 0% | 0% | 31% | 0% | 0% | 0% | 2% | 10%
CN1c2ccc(NCc3ccc(F)cc3)cc2-c2c(cnn2C)S1(=O)=O | 0% | 38% | 35% | 0% | 2% | 0% | 0% | 2% | 0% | 0% | 0% | 0% | 0% | 0% | 12% | 16% | 0% | 0% | 0% | 4%
Cc1cccc(-c2nc(-c3ccc(S(C)(=O)=O)cc3)sc2-c2ccncc2)c1 | 13% | 36% | 0% | 0% | 0% | 6% | 0% | 0% | 9% | 0% | 0% | 20% | 0% | 2% | 3% | 0% | 0% | 0% | 0% | 0%
CN(C(=O)c1ccc(-c2cc(-c3c[nH]nc3-c3ccccn3)ccn2)cc1)C1CCOCC1 [GW810083] | 0% | 23% | 0% | 0% | 0% | 38% | 41% | 17% | 0% | 0% | 33% | 0% | 0% | 12% | 25% | 0% | 5% | 14% | 12% | 0%
NS(=O)(=O)CCc1cccc(Nc2nccc(-c3c(-c4cccc(NC(=O)c5c(F)cccc5F)c4)nn4ccccc34)n2)c1 [GSK336735] | 2% | 85% | 100% | 89% | 48% | 0% | 19% | 11% | 56% | 28% | 23% | 26% | 90.1% | 98.7% | 18% | 100% | 0% | 0% | 3% | 90%
N#Cc1ccc(-c2cc(-c3c[nH]nc3-c3ccccn3)ccn2)cc1 [GW693028] | 0% | 75% | 0% | 12% | 31% | 0% | 4% | 16% | 0% | 16% | 8% | 3% | 6% | 1% | 28% | 24% | 6% | 0% | 6% | 0%
O=C(Nc1n[nH]c2cc(-c3cccc(F)c3)ccc12)C1CC1 [SB-735464] | 0% | 72% | 9% | 0% | 0% | 4% | 2% | 38% | 7% | 0% | 9% | 21% | 14% | 1% | 10% | 0% | 2% | 12% | 29% | 12%
Cn1ccc2ncnc(Oc3ccc(NC(=O)Nc4ccncc4)c(Cl)c3)c21 | 0% | 0% | 0% | 0% | 0% | 0% | 0% | 0% | 0% | 0% | 0% | 0% | 0% | 3% | 5% | 0% | 0% | 10% | 0% | 1%
COc1ccc(Nc2nccc(N3CCC(NC(=O)Nc4cccc(C(C)=O)c4)C3)n2)cc1 (stereo not drawn) [GSK1379731] | 0% | 0% | 0% | 0% | 48% | 50% | 44% | 78% | 2% | 0% | 8% | 15% | 0% | 35% | 16% | 6% | 18% | 0% | 16% | 0%
